38 compounds from PubChem BioAssay AID2158 (National Center for Advancing Translational Sciences (NCATS), 2009) can be followed below.

Molecules are shown by their SMILES. Where “and” joins values, the source holds several entries; their conditions need not be identical. Equal values may be shown once. Results filed as inconclusive are left out. Calls of active or inactive are those of the source. The call rests on the fitted dose curve; in most records, active means well fitted inhibition curve with a large enough effect; inconclusive means small, poorly fitted or top-dose-only effect; inactive means no such curve, though single readings can be large or run the other way.
Potency means the concentration at half of the fitted maximal effect.

Cruzipain (Trypanosoma cruzi), sequence (P25779 123-467 limits assumed): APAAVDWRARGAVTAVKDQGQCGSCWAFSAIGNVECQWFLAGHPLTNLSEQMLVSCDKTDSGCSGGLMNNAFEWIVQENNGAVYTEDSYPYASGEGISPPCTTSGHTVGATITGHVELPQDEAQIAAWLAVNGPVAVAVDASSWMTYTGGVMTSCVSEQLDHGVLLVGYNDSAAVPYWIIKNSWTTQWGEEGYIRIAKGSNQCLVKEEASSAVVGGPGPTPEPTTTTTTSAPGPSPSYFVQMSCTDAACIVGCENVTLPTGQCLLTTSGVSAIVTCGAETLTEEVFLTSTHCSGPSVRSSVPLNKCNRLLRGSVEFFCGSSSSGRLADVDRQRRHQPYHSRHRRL

In this experiment the target is Cruzipain (Trypanosoma cruzi) (UniProt P25779). The experiment can be described thus: Confirmation qHTS Assay for Inhibitors of Cruzain. Further: nearly all actives have a fitted effect of over 40% in size.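 On activity change, negative = inhibition: plate controls were uninhibited enzyme control for no effect and buffer wells lacking enzyme for full effect.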 As to conditions: purified cruzain, Z-FR-AMC fluorescence, 0.01% Triton. In a few lines:
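Reaction progress from the 60 s rise in AMC fluorescence (ex 360, em 450 nm) after adding 2 uM Z-FR-AMC. Before this, 1.5 nM cruzain sat 15 min at room temperature with compound in pH 5.5 acetate buffer with 5 mM DTT and 0.01% Triton X-100.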
(In general: In qHTS, concentration-response curves come from the screen itself.)
Regarding `CCOC(=O)c1ccc(N2CSC3=C(C#N)C(c4cccs4)CC(=O)N3C2)cc1` (stereo not drawn), the activity change, negative = inhibition is -9.35% (inactive).

In the case of `COc1cc(C(=O)COC(=O)CNC(=O)C2CCCCC2)cc(OC)c1OC`, the Potency was 7.94 µM (active).

Take `O=C(NCc1ccco1)c1ccc2nc3sc4c(c3c(=O)n2c1)CCCC4`: the Potency is 28.2 µM (active).

For `O=C(COC(=O)CNC(=O)C1CCCCC1)Nc1cc(C(F)(F)F)ccc1Cl`, the Potency was 2.82 µM (active).

For the compound `O=C(N/N=C\c1ccccc1O)c1ccccc1O`, the activity change, negative = inhibition is -9.61% (inactive).

Regarding `CC(C)CC(OC(=O)CNC(=O)c1ccccc1)C(=O)Nc1cc(C(F)(F)F)ccc1Cl` (stereo not drawn), the Potency was 7.94 µM (active).

`Cn1c(=O)c2c(-c3ccccc3)n(-n3cnnc3)cc2n(C)c1=O`: the Potency is 22.4 µM (active).

For `O=C(c1ccc(OCCN2CCCCC2)cc1)c1c(-c2ccc(O)cc2)sc2cc(O)ccc12`, the activity change, negative = inhibition was -21.2% (inactive).

Consider `CCC(C)NC(=O)c1ccc2nc(-c3ccco3)c(-c3ccco3)nc2c1` (stereo not drawn), for which the Potency was 7.08 µM (active).

For the compound `COc1ccc(OC)c(NC(=O)C(OC(=O)CNC(=O)c2ccccc2)c2ccccc2)c1` (stereo not drawn), the Potency is 11.2 µM (active).

Regarding `N#Cc1nc(N)nc(N2CCCCC2)n1`, the Potency is 7.94 µM (active).

In the case of `COc1nc(C#N)nc(N2CCCC2)n1`, the Potency is 3.98 µM (active).

As for `COc1cccc(C)c1NC(=O)C(OC(=O)CNC(=O)c1ccccc1)c1ccccc1` (stereo not drawn), the Potency was 25.1 µM (active).

As to `CN(C)CCCNS(=O)(=O)c1ccc(N2CCC(c3ccc(Cl)cc3)=N2)cc1`, the activity change, negative = inhibition is -28.4% (inactive).

Consider `Cc1oc(=O)c(NC(=O)c2cccc(Cl)c2)cc1C(=O)c1ccccc1`, for which the activity change, negative = inhibition is -24.6% (inactive).

With `Cc1ccccc1NC(=O)CSc1nnc(-c2ccco2)c(-c2ccco2)n1`, the Potency is 14.1 µM (active).

Regarding `O=C(NCCc1nc2ccccc2n1CCCOc1ccccc1)C1CCCCC1`, the Potency is 2.24 µM (active).

For `C=CC(=O)c1ccc2ccccc2c1`, the Potency was 25.1 µM (active).

Consider `O=C(Cn1c(=O)oc2cc(S(=O)(=O)N3CCCCCC3)ccc21)NC1CCCCCCC1`, for which the activity change, negative = inhibition was -3.87% (inactive).

Take `O=C(CNC(=O)C1CCCCC1)OC(C(=O)Nc1cc(C(F)(F)F)ccc1Cl)c1ccccc1` (stereo not drawn): the Potency was 5.01 µM (active).

Turning to `COc1ccc(-c2nn3c(-c4cc(-c5ccccc5)n[nH]4)nnc3s2)cc1`, the activity change, negative = inhibition is -14.7% (inactive).

On to `O=C(CNC(=O)c1ccc2n[nH]nc2c1)OC(C(=O)Nc1cc(C(F)(F)F)ccc1Cl)c1ccccc1` (stereo not drawn), for which the Potency is 14.1 µM (active).

With `Cc1ccccc1C(=O)NCC(=O)OC(C(=O)Nc1cc(C(F)(F)F)ccc1Cl)c1ccccc1` (stereo not drawn), the Potency is 12.6 µM (active).

In the case of `CC(C)CC(O)C(=O)Nc1cc(C(F)(F)F)ccc1Cl` (stereo not drawn), the activity change, negative = inhibition is -12% (inactive).

For the compound `CC1CCCN(c2ccc(C(=O)OCC(=O)N3c4ccccc4Sc4ccccc43)cc2[N+](=O)[O-])C1` (stereo not drawn), the activity change, negative = inhibition is -7.68% (inactive).

Consider `CCC(C)[C@@H](NC(=O)OC(C)(C)C)c1nnc(S(=O)(=O)Cc2cccc(C)c2)o1` (stereo partly drawn), for which the Potency is 14.1 µM (active).

`N#Cc1nc(NCC(F)F)c2ncn(-c3cc(F)cc(F)c3)c2n1`: the Potency was 0.0562 µM (active).

On to `CCOC(=O)C(C(=O)OCC)N(C#N)c1nc(OC)nc(N(C)C)n1`, for which the Potency was 15.8 µM (active).

For `COc1ccc(C(=O)C(C)OC(=O)CNC(=O)C2CCCCC2)cc1` (stereo not drawn), the Potency is 1.41 µM (active).

In the case of `O=C(NCCc1nc2ccccc2n1CCOc1ccccc1)C1CCCCC1`, the Potency is 0.794 µM (active).

As to `CCOc1nc(C#N)nc(N2CCCCC2)n1`, the Potency is 2.51 µM (active) and 3.55 µM (active).

In the case of `O=C(CNC(=O)c1ccccc1)NCC(=O)OCC(=O)c1ccc2ccccc2c1`, the activity change, negative = inhibition is 21.1% (inactive).

In the case of `Cc1ccc(S(=O)(=O)NC(N)=NCCC[C@@H](NC(=O)CNC(=O)c2ccccc2)C(=O)Nc2cc(C(F)(F)F)ccc2Cl)cc1`, the activity change, negative = inhibition is -20% (inactive).

`O=C(COC(=O)CNC(=O)C1CCCCC1)NC1CCCC1`: the Potency is 12.6 µM (active).

Turning to `COC(=O)Cn1c(=NC(=O)c2ccc(Cl)s2)sc2cc(C)ccc21`, the activity change, negative = inhibition was -20% (inactive).

With `CC1CCN(c2oc(-c3cccc4ccccc34)nc2C#N)CC1`, the activity change, negative = inhibition is -40.4% (inactive).

In the case of `CCc1ccc(OCCCn2c(CCCNC(=O)C3CCCCC3)nc3ccccc32)cc1`, the activity change, negative = inhibition is -18.8% (inactive).

For the compound `COc1cccc(CN2C(=O)c3ccccc3Sc3ccc(C(=O)NCCc4ccc(Cl)cc4)cc32)c1`, the activity change, negative = inhibition was 5.18% (inactive).
